# Reference: the supplement of paper PMC4466140
# Columns and labels:
# Assay in all cases: SPOT peptide array binding signal intensity (averaged, normalized) (arbitrary units (background-subtracted, floor 0; scale differs between SH3 domains)); higher = stronger binding of the SH3 domain to the peptide
# CaNbp2 = molecular target: CaNbp2
# Summary of the method: (§1)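 Peptides were synthetic 15-mers on cellulose membranes, with every cysteine replaced by serine. They were incubated overnight at 4°C with GST-SH3 domains from four yeast species at 10 μg/ml in TBS-based blocking buffer. Binding signal, the replicate-averaged normalized and background-subtracted spot intensity, is in arbitrary units that differ between domains.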
# CaRvs167 = molecular target: CaRvs167
# Summary of the method: as §1
# CaRvs167-3 = molecular target: CaRvs167-3
# Summary of the method: as §1
# CaSho1 = molecular target: CaSho1
# Summary of the method: as §1
# CaSla1-D1-D2 = molecular target: CaSla1-D1-D2
# Summary of the method: as §1
# CaSla1-D3 = molecular target: CaSla1-D3
# Summary of the method: as §1
# ScAbp1 = molecular target: ScAbp1
# Summary of the method: as §1
# ScBbc1 = molecular target: ScBbc1
# Summary of the method: as §1
# ScBem1-D1 = molecular target: ScBem1-D1
# Summary of the method: as §1
# ScBzz1-D1 = molecular target: ScBzz1-D1
# Summary of the method: as §1
# ScBzz1-D2 = molecular target: ScBzz1-D2
# Summary of the method: as §1
# ScCyk3 = molecular target: ScCyk3
# Summary of the method: as §1
# ScFus1 = molecular target: ScFus1
# Summary of the method: as §1
# ScHof1 = molecular target: ScHof1
# Summary of the method: as §1
# ScHse1 = molecular target: ScHse1
# Summary of the method: as §1
# ScLsb1 = molecular target: ScLsb1
# Summary of the method: as §1
# ScLsb2 = molecular target: ScLsb2
# Summary of the method: as §1
# ScLsb3 = molecular target: ScLsb3
# Summary of the method: as §1
# ScLsb4 = molecular target: ScLsb4
# Summary of the method: as §1
# ScMyo3 = molecular target: ScMyo3
# Summary of the method: as §1
# ScMyo5 = molecular target: ScMyo5
# Summary of the method: as §1
# ScNbp2 = molecular target: ScNbp2
# Summary of the method: as §1
# ScPex13 = molecular target: ScPex13
# Summary of the method: as §1
# ScRvs167 = molecular target: ScRvs167
# Summary of the method: as §1
# ScSho1 = molecular target: ScSho1
# Summary of the method: as §1
# ScSla1-D1-D2 = molecular target: ScSla1-D1-D2
# Summary of the method: as §1
# ScSla1-D3 = molecular target: ScSla1-D3
# Summary of the method: as §1
# SpAbp1-D1 = molecular target: SpAbp1-D1
# Summary of the method: as §1
# SpBbc1 = molecular target: SpBbc1
# Summary of the method: as §1
# SpBzz1-D1 = molecular target: SpBzz1-D1
# Summary of the method: as §1
# SpBzz1-D2 = molecular target: SpBzz1-D2
# Summary of the method: as §1
# SpCyk3 = molecular target: SpCyk3
# Summary of the method: as §1
# SpHof1 = molecular target: SpHof1
# Summary of the method: as §1
# SpHof1-2 = molecular target: SpHof1-2
# Summary of the method: as §1
# SpHof1-3 = molecular target: SpHof1-3
# Summary of the method: as §1
# SpHse1 = molecular target: SpHse1
# Summary of the method: as §1
# SpLsb1 = molecular target: SpLsb1
# Summary of the method: as §1
# SpLsb4 = molecular target: SpLsb4
# Summary of the method: as §1
# SpMyo1 = molecular target: SpMyo1
# Summary of the method: as §1
# SpNbp2 = molecular target: SpNbp2
# Summary of the method: as §1
# SpPex13 = molecular target: SpPex13
# Summary of the method: as §1
# SpRvs167 = molecular target: SpRvs167
# Summary of the method: as §1
# SpSla1-D1-D2 = molecular target: SpSla1-D1-D2
# Summary of the method: as §1
# SpSla1-D3 = molecular target: SpSla1-D3
# Summary of the method: as §1
binder,measurement,setting,value
QTMRQAPKRPDADVA,SPOT peptide array binding signal intensity,CaNbp2,1450
same,SPOT peptide array binding signal intensity,CaRvs167,163
same,SPOT peptide array binding signal intensity,CaRvs167-3,0.75
same,SPOT peptide array binding signal intensity,CaSho1,1860
same,SPOT peptide array binding signal intensity,CaSla1-D1-D2,553
same,SPOT peptide array binding signal intensity,CaSla1-D3,650
same,SPOT peptide array binding signal intensity,ScAbp1,7
same,SPOT peptide array binding signal intensity,ScBbc1,68.5
same,SPOT peptide array binding signal intensity,ScBem1-D1,1
same,SPOT peptide array binding signal intensity,ScBzz1-D1,6
same,SPOT peptide array binding signal intensity,ScBzz1-D2,27
same,SPOT peptide array binding signal intensity,ScCyk3,4
same,SPOT peptide array binding signal intensity,ScFus1,1110
same,SPOT peptide array binding signal intensity,ScHof1,0.5
same,SPOT peptide array binding signal intensity,ScHse1,84.5
same,SPOT peptide array binding signal intensity,ScLsb1,78
same,SPOT peptide array binding signal intensity,ScLsb2,29.5
same,SPOT peptide array binding signal intensity,ScLsb3,961
same,SPOT peptide array binding signal intensity,ScLsb4,524
same,SPOT peptide array binding signal intensity,ScMyo3,227
same,SPOT peptide array binding signal intensity,ScMyo5,47.5
same,SPOT peptide array binding signal intensity,ScNbp2,3190
same,SPOT peptide array binding signal intensity,ScPex13,766
same,SPOT peptide array binding signal intensity,ScRvs167,136
same,SPOT peptide array binding signal intensity,ScSho1,930
same,SPOT peptide array binding signal intensity,ScSla1-D1-D2,690
same,SPOT peptide array binding signal intensity,ScSla1-D3,700
same,SPOT peptide array binding signal intensity,SpAbp1-D1,66
same,SPOT peptide array binding signal intensity,SpBbc1,42.5
same,SPOT peptide array binding signal intensity,SpBzz1-D1,188
same,SPOT peptide array binding signal intensity,SpBzz1-D2,512
same,SPOT peptide array binding signal intensity,SpCyk3,3
same,SPOT peptide array binding signal intensity,SpHof1,51.5
same,SPOT peptide array binding signal intensity,SpHof1-2,27.5
same,SPOT peptide array binding signal intensity,SpHof1-3,32.8
same,SPOT peptide array binding signal intensity,SpHse1,240
same,SPOT peptide array binding signal intensity,SpLsb1,34
same,SPOT peptide array binding signal intensity,SpLsb4,990
same,SPOT peptide array binding signal intensity,SpMyo1,229
same,SPOT peptide array binding signal intensity,SpNbp2,847
same,SPOT peptide array binding signal intensity,SpPex13,35
same,SPOT peptide array binding signal intensity,SpRvs167,188
same,SPOT peptide array binding signal intensity,SpSla1-D1-D2,11
same,SPOT peptide array binding signal intensity,SpSla1-D3,491
